A short description of assay [1]: antimalarial activity against Dd2 strain (AID 2302;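 active = growth inhibition above 50% at the single 2 µM test dose, taken to imply half-maximal potency below 2 µM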;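 note: 0% = DMSO untreated growth and 100% = chloroquine plus artemisinin killed control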). The note with it: P. falciparum Dd2 in RBCs, LDH growth readout, 72 h; at 2 µM; stronger effect = higher value.
A short description of assay [2]: HepG2 cytotoxicity, primary screen, cytotoxicity control for P. falciparum antimalarial project, cell-based, ATP luminescence (AID 2303;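 active = inhibition above 50%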;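 note: 0% = DMSO wells and 100% = digitonin-killed cells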). To be noted: HepG2 viability, 24-48 h, at 10 µM, stronger effect = higher value.
Assay [3] deals with L-lactate dehydrogenase (Plasmodium falciparum (isolate CDC / Honduras)) (UniProt Q27743). The assay can be described thus: PfLDH activity inhibition – cell lysate, 3D7 strain, counter-screen for P. falciparum growth inhibition project (AID 2304).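 Note: 0% = vehicle and 100% = reference inhibitor.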 The note with it: P. falciparum 3D7 crude extract, LDH APAD/NBT absorbance; at 2 µM; stronger effect = higher value.
L-lactate dehydrogenase (Plasmodium falciparum (isolate CDC / Honduras)), sequence (Q27743 whole entry, looked up): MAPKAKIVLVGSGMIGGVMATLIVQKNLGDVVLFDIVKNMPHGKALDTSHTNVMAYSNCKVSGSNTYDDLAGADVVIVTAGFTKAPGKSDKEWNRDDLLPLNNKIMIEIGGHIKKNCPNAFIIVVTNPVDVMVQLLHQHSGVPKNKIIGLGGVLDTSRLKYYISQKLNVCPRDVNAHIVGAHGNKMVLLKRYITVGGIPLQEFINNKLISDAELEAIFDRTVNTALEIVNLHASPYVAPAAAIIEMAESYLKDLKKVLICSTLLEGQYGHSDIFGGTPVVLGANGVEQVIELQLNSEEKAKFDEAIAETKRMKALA
The nature of assay [4]: inhibition of 3D7 malaria parasite growth – strain 3D7 (AID 2306).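 Note: 0% = DMSO wells and 100% = chloroquine plus artemisinin control wells.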 The note with it: P. falciparum 3D7 erythrocytic growth, LDH absorbance, 72 h; at 2 µM; stronger effect = higher value.
In assay [5] the target is Calcium-dependent protein kinase 1 (Plasmodium falciparum (isolate 3D7)) (UniProt P62344). Nature of the assay: PfCDPK1 kinase inhibitors, biochemical, TCAMS library (AID 1159585; cut-off not given, nearly all actives have IC50 up to about 0.98 µM;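 note: inhibitors leave more ATP so luminescence rises with inhibition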). The note with it: recombinant PfCDPK1, Kinase-Glo ATP depletion luminescence. On the technique in general: In Kinase-Glo more light means more ATP remaining.
Calcium-dependent protein kinase 1 (Plasmodium falciparum (isolate 3D7)), sequence (P62344 whole entry, looked up): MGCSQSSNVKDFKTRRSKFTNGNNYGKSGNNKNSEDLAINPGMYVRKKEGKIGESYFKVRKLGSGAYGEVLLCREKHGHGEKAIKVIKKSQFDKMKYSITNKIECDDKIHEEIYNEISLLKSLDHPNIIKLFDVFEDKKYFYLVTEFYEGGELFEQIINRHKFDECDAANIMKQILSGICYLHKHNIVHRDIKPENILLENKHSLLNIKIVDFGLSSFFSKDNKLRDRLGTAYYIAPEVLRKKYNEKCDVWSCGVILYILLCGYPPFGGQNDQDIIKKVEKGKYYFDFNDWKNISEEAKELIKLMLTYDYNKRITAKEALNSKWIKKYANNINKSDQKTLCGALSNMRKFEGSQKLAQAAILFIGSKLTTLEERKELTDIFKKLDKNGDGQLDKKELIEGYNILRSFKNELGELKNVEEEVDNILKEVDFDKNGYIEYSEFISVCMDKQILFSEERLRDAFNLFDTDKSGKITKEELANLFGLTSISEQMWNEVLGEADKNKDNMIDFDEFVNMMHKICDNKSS
For assay [6], the target named is Plasmodium falciparum protein kinase 6 (PK6, PF3D7_1337100) (UniProt Q8IDW1). Nature of the assay: PfPK6 kinase inhibitors, biochemical, TCAMS library (AID 1159586). The note with it: recombinant PfPK6, Kinase-Glo ATP depletion luminescence.
Plasmodium falciparum protein kinase 6 (PK6, PF3D7_1337100), sequence (Q8IDW1 1-305): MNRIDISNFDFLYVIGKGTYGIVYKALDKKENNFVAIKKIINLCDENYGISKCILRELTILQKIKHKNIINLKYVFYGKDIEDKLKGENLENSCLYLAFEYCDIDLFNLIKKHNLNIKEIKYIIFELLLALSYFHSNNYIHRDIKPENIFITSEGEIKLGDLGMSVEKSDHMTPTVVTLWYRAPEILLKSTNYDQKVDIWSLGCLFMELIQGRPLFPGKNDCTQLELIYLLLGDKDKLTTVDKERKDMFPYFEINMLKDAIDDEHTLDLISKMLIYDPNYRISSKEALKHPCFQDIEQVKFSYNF
Assay [7] has as its target Protein kinase 7 (PK7), Plasmodium falciparum 3D7 (PF3D7_0213400) (UniProt Q7YTF7). Nature of the assay: inhibition of Plasmodium PK7 catalytic activity – biochemical, TCAMS antimalarial set, Kinase-Glo luminescence (AID 1159587). The note with it: recombinant PfPK7, Kinase-Glo ATP depletion luminescence.
In assay [8] the target is Calcium-dependent protein kinase 4 (Plasmodium falciparum (isolate 3D7)) (UniProt Q8IBS5). Nature of the assay: PfCDPK4 kinase inhibitors, biochemical, TCAMS library (AID 1159588; cut-off not given, nearly all actives have IC50 up to about 0.91 µM). The note with it: recombinant PfCDPK4, Kinase-Glo ATP depletion luminescence.
Calcium-dependent protein kinase 4 (Plasmodium falciparum (isolate 3D7)), sequence (Q8IBS5 whole entry, looked up): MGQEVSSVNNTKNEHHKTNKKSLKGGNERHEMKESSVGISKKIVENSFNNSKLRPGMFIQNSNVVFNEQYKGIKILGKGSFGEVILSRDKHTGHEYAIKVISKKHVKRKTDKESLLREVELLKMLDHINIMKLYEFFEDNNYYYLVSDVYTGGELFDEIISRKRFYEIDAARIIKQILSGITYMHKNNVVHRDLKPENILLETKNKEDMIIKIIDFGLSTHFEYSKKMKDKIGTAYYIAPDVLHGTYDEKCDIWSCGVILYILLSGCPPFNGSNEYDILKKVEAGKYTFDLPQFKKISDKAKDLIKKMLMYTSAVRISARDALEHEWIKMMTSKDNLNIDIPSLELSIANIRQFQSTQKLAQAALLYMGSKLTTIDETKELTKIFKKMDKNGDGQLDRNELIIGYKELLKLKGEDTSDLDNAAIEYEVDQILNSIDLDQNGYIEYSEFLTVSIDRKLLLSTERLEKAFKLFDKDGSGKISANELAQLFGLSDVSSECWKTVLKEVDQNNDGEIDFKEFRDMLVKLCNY

A number with no mark means an inactive call. For some of these results: Entries with a potency or affinity are not part of this list. Activity calls are given as the source filed them. Unless noted, the rule behind the calls is not given here.

Protein kinase 7 (PK7), Plasmodium falciparum 3D7 (PF3D7_0213400), sequence (Q7YTF7 1-343): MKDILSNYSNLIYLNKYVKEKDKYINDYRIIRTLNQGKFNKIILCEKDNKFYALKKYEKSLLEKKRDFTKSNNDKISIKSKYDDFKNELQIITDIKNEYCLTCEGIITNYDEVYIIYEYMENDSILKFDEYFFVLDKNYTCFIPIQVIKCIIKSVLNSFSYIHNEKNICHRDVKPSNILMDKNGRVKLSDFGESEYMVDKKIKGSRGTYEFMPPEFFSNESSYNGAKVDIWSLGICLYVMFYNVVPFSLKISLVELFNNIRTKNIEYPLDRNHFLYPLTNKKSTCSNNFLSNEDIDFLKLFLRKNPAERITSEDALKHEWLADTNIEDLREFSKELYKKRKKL

As for `O=C(/C=C/c1ccccc1Cl)Nc1ccc(Br)c(OCCN2CCC(O)(c3ccccc3)CC2)c1`, the growth inhibition in assay [1] was 85% (active); in assay [4], 101% (active). Besides, the inhibition in assay [2] was 39%; in assay [3], 0%. The result in assay [5], in assay [6], in assay [7] and in assay [8] was inactive.

Consider `O=C(Nc1cccc(C(F)(F)F)c1)N1CCOC(CCN2CCC(c3ccccc3)CC2)(c2ccc(Cl)c(Cl)c2)C1` (stereo not given), for which the growth inhibition is 69% (active) in assay [1] and 87% (active) in assay [4]. The inhibition was 15% in assay [2] and 8% in assay [3]. Also, the outcome in assay [5], in assay [6], in assay [7] and in assay [8] was inactive.

Turning to `CC(C)(C)c1ccc(CN2CCC(NC(=O)c3cc(-c4cccc(C(F)(F)F)c4)cs3)C2)cc1` (stereo not given), the figures for the growth inhibition in assay [1] and in assay [4] were 85% (active) and 98% (active), respectively. The inhibition in assay [2] was 24%; in assay [3], -1%. The outcome in assay [5], in assay [6], in assay [7] and in assay [8] was inactive.

Consider `CCc1ccc(CN2CCC(CNC(=O)c3cc(-c4cccc(Cl)c4)cs3)C2)cc1` (stereo not given), for which the growth inhibition is 19% in assay [1] and 88% (active) in assay [4]. The inhibition was 27% in assay [2] and 4% in assay [3]. Moreover, the outcome in assay [5], in assay [6], in assay [7] and in assay [8] was inactive.

As for `CC(=O)Nc1ccc2[nH]cc(C3CCN(CC4CCC(NC(=O)/C=C/c5ccccc5Cl)CC4)CC3)c2n1` (stereo not given), the growth inhibition in assay [1] was 79% (active); in assay [4] it was 101% (active). Further, the results for the inhibition in assay [2] and in assay [3] were 16% and -1%, respectively. For the same molecule, the result in assay [5], in assay [6], in assay [7] and in assay [8] was inactive.

For `Cc1cnc(-c2cccc(C(=O)NC3CCC(CCN4CCc5ccc(C#N)cc5CC4)CC3)c2)[nH]1` (stereo not given), the growth inhibition in assay [1] was 69% (active); in assay [4] it was 100% (active). The inhibition in assay [2] is 23%; in assay [3], 1%. The result in assay [5], in assay [6], in assay [7] and in assay [8] was inactive.

As to `CCOC(=O)c1ccc(NC(=O)Nc2ccc(-c3cccc(-c4nc5c(C)cccc5[nH]4)c3)cc2)cc1`, the growth inhibition in assay [1] is 100% (active); in assay [4], 101% (active). Moreover, the inhibition in assay [2] is 91% (active); in assay [3] it was -2%. The outcome in assay [5], in assay [6], in assay [7] and in assay [8] was inactive.

In the case of `Cn1c(CN2CCC(N3CCc4cc(NC(=O)c5ccco5)ccc43)C2)cc2ccccc21` (stereo not given), the growth inhibition in assay [1] was 92% (active); in assay [4], 91% (active). The inhibition in assay [2] was -1%; in assay [3], -3%. Besides, the result in assay [5], in assay [6], in assay [7] and in assay [8] was inactive.

In the case of `Nc1n[nH]c(-c2ccccc2Nc2ccnc3cc(-c4nccs4)ccc23)n1`, the growth inhibition was 94% (active) in assay [1] and 100% (active) in assay [4]. The values for the inhibition in assay [2] and in assay [3] were 98% (active) and -2%, respectively. The outcome in assay [5], in assay [6], in assay [7] and in assay [8] was inactive.

Turning to `Fc1ccc2c(NN=Cc3ccccc3)ccnc2c1`, the growth inhibition in assay [1] is 99% (active); in assay [4], 100% (active). Besides, the inhibition in assay [2] was 1%; in assay [3], 2%. For the same molecule, the result in assay [5], in assay [6], in assay [7] and in assay [8] was inactive.

On to `CN1CCC(C(=O)N(Cc2ccc(-c3ccc(CNCCc4ccccc4)cn3)cc2)Cc2cccc(F)c2)CC1`, for which the growth inhibition in assay [1] is 80% (active); in assay [4], 90% (active). Moreover, the inhibition in assay [2] was 30%; in assay [3], -4%. Also, the outcome in assay [5], in assay [6], in assay [7] and in assay [8] was inactive.

Turning to `Clc1cccc(CNc2nc(NCCc3cnc[nH]3)nc(NC3CCCCC3)n2)c1`, the growth inhibition in assay [1] was 0%; in assay [4], 98% (active). For the same molecule, the inhibition was 17% in assay [2] and 5% in assay [3]. The outcome in assay [5], in assay [6], in assay [7] and in assay [8] was inactive.

As for `COc1ccc2ncc(F)c(CCN3CCC(NCc4cc5c(cn4)OCCS5)CC3)c2c1`, the values for the growth inhibition in assay [1] and in assay [4] were 40% and 89% (active), respectively. For the same molecule, the inhibition in assay [2] was 4%; in assay [3] it was -6%. The result in assay [5], in assay [6], in assay [7] and in assay [8] was inactive.

Regarding `O=C(Nc1ccc(OC2CCN(Cc3ccsc3)CC2)c(Cl)c1)c1cccs1`, the growth inhibition is 93% (active) in assay [1] and 94% (active) in assay [4]. Besides, the figures for the inhibition in assay [2] and in assay [3] were 16% and 1%, respectively. The result in assay [5], in assay [6], in assay [7] and in assay [8] was inactive.

On to `CC(C)C[C@H](NC(=O)c1ccc(F)cc1)C(=O)N[C@H](/C=N/NC(=O)c1ccccc1)CCc1ccccc1`, for which the values for the growth inhibition in assay [1] and in assay [4] were 61% (active) and 92% (active), respectively. The inhibition in assay [2] was 1%; in assay [3], -2%. Moreover, the result in assay [5], in assay [6], in assay [7] and in assay [8] was inactive.

Regarding `COc1ccccc1N1CCN(C(C(=O)NCc2ccc3c(c2)OCO3)c2ccc3c(c2)OCCCO3)CC1` (stereo not given), the growth inhibition was 13% in assay [1] and 88% (active) in assay [4]. Moreover, the inhibition in assay [2] was 15%; in assay [3], 5%. Also, the outcome in assay [5], in assay [6], in assay [7] and in assay [8] was inactive.

With `NC(N)=Nc1nc(-c2cc(NC(=O)C(F)(F)F)cc([N+](=O)[O-])c2)cs1`, the growth inhibition was 51% (active) in assay [1] and 98% (active) in assay [4]. Moreover, the inhibition was 7% in assay [2] and 5% in assay [3]. Further, the result in assay [5], in assay [6], in assay [7] and in assay [8] was inactive.

`FC(F)(F)c1ccc2nccc(NN=Cc3ccccc3Cl)c2c1`: the growth inhibition in assay [1] was 83% (active); in assay [4] it was 101% (active). Also, the inhibition in assay [2] was -6%; in assay [3], 5%. In addition, the outcome in assay [5], in assay [6], in assay [7] and in assay [8] was inactive.

Turning to `COc1ccc2ncc(C#N)c(CCN3CCC(NCc4ccc5c(c4)NC(=O)CO5)CC3)c2c1`, the growth inhibition is 43% in assay [1] and 99% (active) in assay [4]. The inhibition in assay [2] was 25%; in assay [3] it was -3%. The result in assay [5], in assay [6], in assay [7] and in assay [8] was inactive.

`O=C(Nc1cccc(C(F)(F)F)c1)c1cccc2[nH]c(C(F)(F)F)nc12`: the figures for the growth inhibition in assay [1] and in assay [4] were 98% (active) and 100% (active), respectively. The results for the inhibition in assay [2] and in assay [3] were 81% (active) and -7%, respectively. Also, the outcome in assay [5], in assay [6], in assay [7] and in assay [8] was inactive.

The term inhibition denotes the change of the read-out against control, counted positive when it falls.

These data come from PubChem BioAssay.
